# SMN2 splice up – enhancers of SMN2 splice variant expression; 210,000 tested, 2.8% active; AID 1458; HEK293 SMN2-luciferase splicing reporter, luminescence, 30-36 h; Potency, µM (highest dose often 46.1 µM), usual class: activators; also: nearly all actives have a fitted effect of over 55% in size
#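 HEK293 cells carry an SMN2 […]–luciferase reporter in which exon 7 inclusion puts luciferase in frame. Cells were plated 10-12 h before compound addition, then incubated 30-36 h at 37C. ONE-Glo luminescence was read; sodium butyrate at 4.5 mM final served as control.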
# FLuc counter – inhibits or activates purified firefly luciferase, miR-21 counter-screen; P08659; purified FLuc, Km substrates, luminescence inhibition; Potency, µM (highest dose often 57.5 µM), most hits filed as inhibitors; 360,000 tested, 6.9% active; also: nearly all actives have a fitted effect of over 55% in size
# Target sequence (P08659 whole entry, looked up): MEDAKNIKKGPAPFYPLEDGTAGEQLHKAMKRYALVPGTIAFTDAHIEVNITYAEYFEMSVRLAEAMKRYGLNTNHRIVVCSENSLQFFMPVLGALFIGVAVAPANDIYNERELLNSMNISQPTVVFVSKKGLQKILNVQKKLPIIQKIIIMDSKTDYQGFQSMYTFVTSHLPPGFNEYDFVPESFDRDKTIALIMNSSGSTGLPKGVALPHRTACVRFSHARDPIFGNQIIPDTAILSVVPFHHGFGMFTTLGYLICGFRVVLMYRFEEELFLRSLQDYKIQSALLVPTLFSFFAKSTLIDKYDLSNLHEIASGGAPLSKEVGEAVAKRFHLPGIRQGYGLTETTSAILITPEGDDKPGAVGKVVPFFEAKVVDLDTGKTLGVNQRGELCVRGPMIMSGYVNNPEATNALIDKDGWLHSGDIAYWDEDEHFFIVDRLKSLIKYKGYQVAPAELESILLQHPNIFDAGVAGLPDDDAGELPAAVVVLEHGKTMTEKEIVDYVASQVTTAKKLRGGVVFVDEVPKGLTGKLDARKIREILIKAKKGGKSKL
#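 Purified P. pyralis luciferase (10nM final) with 10uM D-luciferin and 10uM ATP (Km levels) in 50mM Tris acetate pH 7.5, 10mM Mg acetate, 0.01% Tween-20, 0.05% BSA; qHTS 6-point titration, ~60 µM downward; luminescence read.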
# NPC1 prom act – activators of NPC1 promoter. Huh7 NPC1 promoter luciferase reporter, 24 h. Potency, µM (series often up to 9.22 µM), actives largely listed as activators. 320,000 tested, 2.4% active. AID 485313; also: nearly all actives have a fitted effect of over 60% in size
#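 Luminescence read-out of NPC1 promoter-driven luciferase in stably transfected Huh7 cells; compounds delivered in DMSO and left 24 h at 37C, 5% CO2, qHTS titration format.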
# Rab9 prom act – Rab9 promoter activation | Huh7 Rab9 promoter-luciferase reporter, luminescence, 24 h | Potency, µM (titrated, usually from 9.22 µM), actives largely listed as activators | 320,000 tested, 2.8% active | AID 485297; also: nearly all actives have a fitted effect of over 60% in size
#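 Rab9 promoter-driven luciferase in stably transfected Huh7 cells; 1500 cells/well rested 2 h, exposed to compound in DMSO for 24 h at 37 °C, 5% CO2. Luminescence read 10 min after adding luciferase reagent at ambient temperature.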
# Luc counter – counter-screen: inhibitors of Kinase-Glo firefly luciferase; Q27757; Kinase-Glo luciferase, ATP luminescence, 8 min; Potency, µM (doses to about 38.3 µM), actives largely listed as inhibitors; 200,000 tested, 0.28% active; also: nearly all actives have a fitted effect of over 60% in size
#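 Recombinant Kinase-Glo luciferase, 10 uM ATP (linear range), luciferin; imidazole pH 7.2 / KCl / MgCl2 / Tween / BSA buffer; 8 min RT; luminescence.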
# ELG1 genotox – genotoxicity induction in ELG1-luciferase HEK293T cells | HEK293T ELG1-luciferase reporter, luminescence, 16 h | 330,000 tested, 1.3% active | Potency, µM (top dose mostly 46 µM), actives largely listed as activators; also: nearly all actives have a fitted effect of over 60% in size
#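 DMSO vehicle served as control against compound-treated ELG1-luciferase HEK293T cells; exposure lasted 16 hr at 37 °C and 5% CO2, followed by ONE-Glo luminescence detection after 30 min.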
# Numbers stand for hits; 0 = inactive; ? = inconclusive; - = not tested or not shown; [ ] = another dose, or the depositor's remark. This is a sample that favours compounds with a hit; in the whole collection about 7.4% have one here. Calls follow the shape of the dose curve; as a rule, active = well fitted curve in the direction sought with a large enough effect; inconclusive = small, poorly fitted or top-dose-only effect, or another doubt; inactive = no such curve, though single readings can be large; an effect the other way counts as inactive or inconclusive.
SMILES,SMN2 splice up,FLuc counter,NPC1 prom act,Rab9 prom act,Luc counter,ELG1 genotox
COc1c(C)cc(NS(=O)(=O)c2ccc3c(c2)OCCO3)cc1C,0,0,-,-,-,-
Clc1ccc(-c2nc(-c3cnccn3)no2)cc1,-,2.4µM,0.56µM,0.71µM,-,?
O=C(COC(=O)CC1CCCC1)Nc1ccc(Cl)cc1,-,30µM,0,0,-,0
Cc1nn(-c2ccccc2)c(C)c1/C=N/Nc1nc2ccccc2[nH]1,3.2µM,0.85µM,0.71µM,0.5µM,10µM,5.2µM
COc1cc2c(cc1NC(=O)CSCC(=O)O)oc1ccccc12,0,21.3µM,0,0,0,0
COc1ccccc1-n1cc(C(=O)NCC(=O)N2CCN(c3ccccn3)CC2)c2ccccc2c1=O,-,3.38µM,0,0,-,0
COc1cc(OC)c(C(=O)NCC(c2cccs2)N(C)C)cc1OC (stereo not given),0,0,0,0,0,0
COc1ccc(-c2nc(-c3ccc(O)cc3O)cs2)cc1OC,?,10.7µM,0,?,0,?
CC(NC(=O)C1=Cc2ccccc2OC1)c1ccccc1 (stereo not given),-,0,-,-,-,-
Cc1cc(NC(=O)c2ccc3nc(C)sc3c2)no1,3.98µM,?,0.891µM,1.78µM,0,9.2µM
O=[N+]([O-])c1ccccc1/C=C/CN1CCN(Cc2ccc3c(c2)OCO3)CC1,-,0,0,0,-,0
O=C(OCC1CC(c2ccccc2)=NO1)c1ccc(Cl)cc1 (stereo not given),0,0,0,0,0,0
Cc1ccc(-c2nn(C)c(=O)c3ccccc23)cc1S(=O)(=O)N1CCOCC1,?,0,0,0,0,?
Cc1csc2c(=O)sc(NC(=O)c3ccc(F)cc3Cl)nc12,-,0,0,0,-,0
Cn1c(CNc2nc3ccccc3n2C)nc2ccccc21,?,?,3.5µM,?,0,0
CCCCCCC(=O)NNC(=O)CC(=O)Nc1ccccc1C(=O)O,0,0,0,0,0,0
CC(C)(C)CC(=O)Nc1cccc(-c2cn3cccnc3n2)c1,11.2µM,10.7µM,?,2.51µM,0,?
N/C(=N\OC(=O)c1ccc2c(c1)OCO2)c1cccc([N+](=O)[O-])c1,0,0.43µM,0,?,0,?
Cn1c(=O)n(C)c2cc(NC(=O)c3ccc(F)cc3)ccc21,-,?,0,0,-,?
CCOC(=O)[C@H]1[C@H]2COc3ccc(OC)cc3[C@@H]2N2C(=O)c3cc(C)ccc3NC(=O)[C@@]12C,-,0,0,0,-,0
COc1ccc(NC(=O)C(Cc2ccccc2)NS(=O)(=O)c2ccc3c(c2)oc(=O)n3C)c(OC)c1 (stereo not given),0,0,-,-,-,-
NC(=O)CC(NC(=O)c1cccc(Br)c1)c1ccc(NC2CCN(Cc3ccccc3)CC2)c([N+](=O)[O-])c1 (stereo not given),-,0,0,0,-,0
CCCn1nc2cc(C(=O)NCCc3ccc(C)cc3)ccc2c1OCC,0,0,0,0,0,0
COCCN1CCc2nc(SCC(=O)Nc3ccc(Br)cc3)[nH]c(=O)c2C1,-,0,-,-,-,-
CN(C)c1ccc(C(=O)Nc2cccc(S(=O)(=O)N3CCCC3)c2)cc1,-,1.69µM,0,?,-,0
SMILES,SMN2 splice up,FLuc counter,NPC1 prom act,Rab9 prom act,Luc counter,ELG1 genotox
Oc1cccc2ccc(/C=C/c3ccccc3Cl)nc12,-,1.9µM,?,0,-,18µM
O=C(COC(=O)Cc1c(F)cccc1Cl)NNC(=O)c1ccccc1,-,-,-,-,-,0
CC(=O)Nc1ccc(-c2csc(Nc3ncccn3)n2)cc1,5µM,?,0.56µM,0.56µM,0,9.2µM
O=C(NCc1ccncc1)c1ccc(S(=O)(=O)Nc2ccccc2)cc1,-,0,0,0,-,0
COc1ccc(NC(=O)CSc2nnc(NC(=O)c3ccc(S(=O)(=O)N4CCOCC4)cc3)s2)cc1,?,2.7µM,0,0,0,?
COc1ccc2[nH]c3c(NCc4ccco4)ncnc3c2c1,0,9.5µM,?,4µM,0,0
Cc1ccc2nc(SCc3nc(-c4ccc(Cl)cc4)no3)[nH]c2c1,0,0,-,-,-,-
O=C(/C=C/c1ccccc1)NC(=S)NNC(=O)Cc1cccs1,12.6µM,0,0,0,0,0
O=C(Cc1ccccc1)NCc1ccc2c(c1)OCO2,0,7.57µM,2.82µM,?,0,14.6µM
O=C1NN(c2ccccc2)C(=O)/C1=C/c1ccc(Sc2cccc3ccccc23)o1,-,0,0,0,0,0
COc1cccc2cc(-c3nc4ccccc4[nH]3)c(=O)oc12,-,1.7µM,1.4µM,2.2µM,-,?
O=C(O)/C=C/c1ccccc1[N+](=O)[O-],-,0,0,0,-,0
Cc1ccc(-n2c(C)cc(C(=O)C(=O)Nc3ccccc3)c2C)c(C)c1,-,0,-,-,-,-
CCNc1nc(NC(C)C)nc(NS(=O)(=O)c2ccc(C)cc2)n1,-,0,0,0,-,0
Cc1cnn(-c2cc(N/N=C/c3ccccc3)ncn2)c1,0,?,0,0[1.84 µM],0,0
CC(C)(C)c1cc(NC(=O)Nc2ccccc2)no1,-,4.78µM,1.41µM,1.26µM,-,?
COc1ccc(N2CC(O)=C(c3nc(-c4ccc(Br)cc4)cs3)C2=N)cc1,0,0,0,0,0,0
O=C(NCCc1cccs1)c1ccc(Cl)cc1,-,1.2µM,0.35µM,0.32µM,-,?
COc1ccc(-c2ccc(SCC(=O)Nc3cccc(C(C)=O)c3)nn2)cc1OC,-,6.01µM,0,0,0,0
CCCCCn1c(=O)[nH]c2cc(C(=O)N3CCN(c4cccc(Cl)c4)CC3)ccc2c1=O,0,0,-,-,-,-
CCOC(=O)c1[nH]c(C)c(C(=O)OCc2ccc(C)cc2)c1C,-,0,0,0,-,0
CCOC(=O)c1c(C)[nH]c(C2=NNC(=NC3CC3)SC2)c1C,0,0.601µM,?,?,0,0.58µM
COc1ccccc1C(=O)N/C(N)=N/c1nc2ccccc2o1,0,?,?,?,0,0
Cc1ccc(-c2nn3c(C)nnc3c3ccccc23)cc1S(=O)(=O)NCc1ccccc1,0,0,0,0,0,0
CCC(=O)Nc1nc2cc(OC)ccc2s1,?,12µM,2.2µM,1.4µM,0,?
SMILES,SMN2 splice up,FLuc counter,NPC1 prom act,Rab9 prom act,Luc counter,ELG1 genotox
COc1ccc(CC(=O)Nc2ccc(S(=O)(=O)N3CCCC3)cc2)c(OC)c1,-,0,0,0,-,0
O=C(O)CNC(=O)C12CC3CC(CC(Cl)(C3)C1)C2,0,0,0,0,0,0
Cc1ccc(C(=O)Nc2ncc([N+](=O)[O-])s2)cc1,-,0.12µM,0.032µM,0.025µM,-,?
CC(C)OC(=O)c1cc(NC(=O)c2nn(C)cc2Br)cc(C(=O)OC(C)C)c1,0,0,0,0,0,0
Cc1ccc(Cl)cc1NC(=O)Cn1c(=O)n(Cc2ccccc2)c(=O)c2oc3ccccc3c21,-,0,-,-,-,-
C=CCSc1nc(N)c2c(C)c(C)sc2n1,0,12µM,0,0,0,?
CCc1cc2c(=O)c(-c3nc(C)cs3)coc2cc1OC(C)C(=O)NCCO (stereo not given),0,11µM,0,0,0,0
O=C(CSc1ccccc1)N1CCCC(Nc2ccccc2)C1 (stereo not given),-,0,0,0,-,0

# Screening data deposited in PubChem by National Center for Advancing Translational Sciences (NCATS).
